Drawing on the supplement of paper PMC4723716, this text covers viability index for 27 compounds.

Whole data set: some 3,600 compounds, median “viability index relative to DMSO control” near 0.81, cut for the lowest 2% near 0.13. Shown is part of a subset that was picked to be rich in the lowest values.
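Further: Saponin-lysis sexual stage assay in serum-free medium: MitoTracker Red CMXRos staining plus saponin, high-content imaging, particle count per well divided by plate mean of DMSO wells.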

The test relates to Plasmodium falciparum NF54 stage V gametocytes. Kind of test: viability index relative to DMSO control (fraction); higher = less gametocyte killing. To be noted: 1.25 µM, incubation time: 72 h.
`COc1cc(Cl)c(C)cc1NC(=O)C1c2ccccc2C(=O)N(CC(C)C)C1c1cccs1` (configuration not stated) displayed a viability index of 0.398.
`COc1ccc(CNC2CCN(c3cccc(NC(=O)C4CC4)c3)CC2)cc1` gave a viability index of 1.12.
For the compound `COC(=O)c1c(NC(=O)c2ccc(S(=O)(=O)N3CCOCC3)cc2)sc2c1CCN(C(C)=O)C2`, the viability index is 0.76.
Regarding `O=S(=O)(NCCNc1ncnc2scc(-c3ccccc3)c12)c1ccc(Cl)c(Cl)c1`, the viability index amounted to 0.554.
The same measure for `CN(C)CCN1CCN(c2ccnc3cc4ccccc4cc23)CC1`: 0.84.
Consider `O=C(Nc1ccc(-c2nc3ccccc3[nH]2)cc1)c1ccc(Cl)c(Cl)c1`, for which the viability index was determined as 1.03.
For the compound `CN1CCC(CCNCc2ccc(OCC(O)CN(C)Cc3ccccc3)cc2)CC1` (configuration not stated), the viability index amounted to 0.856.
The value for `CCC(=O)NC(c1ccccc1Cl)c1cc(Cl)c2cccnc2c1O` (configuration not stated) was 0.86.
Compound `CCCN(CCC)CC(O)COc1ccccc1C(=O)Nc1ccccc1` (configuration not stated) registered a viability index of 0.65.
`O=C(Nc1ccc2oc(-c3ccccc3F)nc2c1)c1ccc([N+](=O)[O-])o1` had a viability index of 0.128.
`CC(=O)c1ccc(N2CCN(Cc3cc(-c4ccnc5cc(Cl)ccc45)ccc3O)CC2)cc1` returned a viability index of 0.433.
For `Cc1nc2sccn2c1-c1csc(Nc2ccccn2)n1`, the viability index came to 0.89.
In turn, `Cc1ccc(OCCCCN2CCOCC2)c([N+](=O)[O-])c1` had a viability index of 0.798.
`Cc1cc(Nc2cccc(Cl)c2)nc2ccc(NC(=O)c3cccnc3)cc12` displayed a viability index of 0.912.
The compound `CC(=O)N(C1=C(N2CCOCC2)C(=O)c2ccccc2C1=O)c1ccc(F)c(F)c1` yielded a viability index of 0.0694.
With `S=P(OCC1C(COP(=S)(c2ccccc2)c2ccccc2)C1(Cl)Cl)(c1ccccc1)c1ccccc1` (configuration not stated), the viability index is 0.562.
Compound `Cc1cc(N2CCC(C)CC2)nc(-n2nc(C)cc2C)n1` yielded a viability index of 0.
In turn, `CC(NCCN1CCNCC1)c1cc(C(C)(C)C)cc2c1CCC2(C)C` (configuration not stated) displayed a viability index of 0.104.
Compound `Cc1ccc(-c2cc3c(nn2)-c2ccccc2C3=O)cc1` registered a viability index of 0.65.
The value for `S=C(NN=Cc1ccccn1)NC1CC2CC1C1C=CCC21` (configuration not stated) was 0.397; that for `O=[N+]([O-])c1ccc2nc(Nc3ccccc3)c(Nc3ccccc3)nc2c1` was 0.481.
`COc1ccc(NC(=O)C2c3ccccc3C(=O)N(CC(C)C)C2c2cccs2)cc1OC` (configuration not stated) returned a viability index of 0.0723.
The compound `Cc1cc(C)n(-c2ccc(NC(=O)C3CCN(Cc4cc(C)c(C)o4)CC3)cc2)n1` came in with a viability index of 0.926.
The same measure for `O=[N+]([O-])c1ccc(C=NNc2nc(Nc3ccccc3)nc(Nc3ccccc3)n2)o1`: 0.0664.
Consider `COc1ccc(C=NNc2cc(C)nc3ccc(OC)cc23)c(OC)c1`, for which the viability index turned out to be 0.591.
`Cc1cccc(-c2nc3cc(NC(=O)c4ccc([N+](=O)[O-])o4)ccc3o2)c1` had a viability index of 0.0679.
Consider `O=c1c(=O)n(Cc2cccc(C(F)(F)F)c2)ccn1CCc1ccccc1`, for which the viability index was 0.751.
